Reference: PubChem BioAssay AID1486 (The Scripps Research Institute Molecular Screening Center, 2009)
Hit rate of the full screen: of about 220,000 compounds, about 2,400 (1.1%) were called active.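 Rule for the calls: active = inhibition above a per-campaign cutoff, the mean inhibition of all tested compounds plus 3 SD (cut at about 27% in these data); inactive = the rest.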 Many of the other results were omitted from the sample, so actives are more common in it than they were.

Assay: growth loss in parental Ba/F3 cells – cell-based, murine pro-B, CellTiter-Glo luminescence, counter-screen for JAK2V617F inhibitor project (AID 1486);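 note: 0% = DMSO wells and 100% = JAK Inhibitor I control wells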
Conditions: Ba/F3 parental viability, CellTiter-Glo ATP luminescence; at 5.6 µM; stronger effect = higher value
For CC1=CC(=Cc2sc3ccccc3[n+]2C)C=C(C)O1, the inhibition was 106% (active). With COc1cc(OC)cc(C2(C#N)CCN(C)CC2)c1 the inhibition was -2.96% (inactive). In the case of COc1ccc(-n2c(-c3ccccc3)nc3ccccc3c2=O)cc1, the inhibition is reported as 1.83% (inactive). For CN(C)CC1Oc2ccccc2OC1(O)c1ccccc1 (stereo not given), the inhibition was 8.72% (inactive). For O=c1c2ccccc2nc(/C=C/c2ccco2)n1-c1ccccc1O, the inhibition was -6.32% (inactive). In the case of Cc1ccc(CN2CCCC(C(=O)c3ccc4c(c3)OCO4)C2)cc1C (stereo not given), the inhibition is reported as 2.33% (inactive). With CC(C)c1ccc(-n2c(O)c(/C=N/N3CCOCC3)c(=O)[nH]c2=S)cc1 the inhibition was 2.53% (inactive). With O=C1CC(=O)N(Cc2ccccc2)C(=O)N1CCCCCCN1C(=O)CC(=O)N(Cc2ccccc2)C1=O the inhibition was -0.44% (inactive). In the case of CNC(=O)O/N=C(\N)Cc1csc2ccc(Cl)cc12, the inhibition is reported as 3.22% (inactive). In the case of CC1(C)Cc2c(C#N)c(N3CCNCC3)nc(-c3ccco3)c2CS1, the inhibition is reported as 1.77% (inactive). With CC1=C(C(=O)Nc2ccccc2)S(=O)(=O)CCO1 the inhibition was 0.55% (inactive). For CCOc1cccc(=NC2CCCCC2)c2c(C)[nH]c(C)c12, the inhibition was 50.8% (active). In the case of COCc1cc(OC(=O)N(C)C)nc(-c2ccc(C)c(Cl)c2)n1, the inhibition is reported as 3.28% (inactive). In the case of CC/C(=N\NC(=O)c1ccccc1O)c1c(O)n(Cc2ccccc2)c(=O)[nH]c1=O, the inhibition is reported as -2.72% (inactive). In the case of CCCCCCCCCCCCn1ccc(=N)cc1, the inhibition is reported as 102% (active). In the case of COc1ccc(-n2c(O)c(C(C)=Nc3ccc4c(c3)CCC4)c(=O)[nH]c2=O)cc1, the inhibition is reported as 2.36% (inactive). With O=c1[nH]c(=O)n(CCc2ccc(F)cc2)c(O)c1/C=N/N1CCCCC1 the inhibition was -4.39% (inactive). In the case of CCOc1ccc(-c2cc(C)[n+](CCN(CC)CC)c(-c3ccc(OCC)cc3)c2)cc1, the inhibition is reported as 81.7% (active). In the case of CCC(C)n1c(O)c(/C=N/Nc2nc3c(c(=O)n(C)c(=O)n3C)n2C)c(=O)[nH]c1=S (stereo not given), the inhibition is reported as -0.78% (inactive). With CCOP(=O)(OCC)C(NC(=O)NC)C(N)=O (stereo not given) the inhibition was 4.51% (inactive).
